Reference: PubChem BioAssay (EPA / NIEHS)
Activity calls are given as the source filed them. The calls were made as follows: active = hit-call score of the fitted dose curve at least 0.9, where 1 is the maximum; inactive = score below 0.9.

Experiment: ATG_M_06_CIS: Attagene CIS-FACTORIAL HepG2 Assay for M06 Transcription Factor (Internal Marker) (AID 2282950)
Settings: HepG2 Attagene CIS-FACTORIAL M06 internal marker reporter; actives raise or lower the signal
Protocol: ATG_CIS is a cell-based, multiplexed-readout assay that uses HepG2, a human liver cell line, with measurements taken at 24 hours after chemical dosing in a 24-well plate.ATG_M_06_CIS is one of 52 assay component(s) measured or calculated from the ATG_CIS assay. It is designed to make measurements of mRNA induction, a form of inducible reporter, as detected with fluorescence intensity signals by Reverse transcription polymerase chain reaction (RT-PCR) and Capillary electrophoresis technology.Data from the assay component ATG_M_06_CIS was analyzed into 1 assay endpoint. This assay endpoint, ATG_M_06_CIS, was analyzed with bidirectional fitting relative to DMSO as the negative control and baseline of activity. Using a type of inducible reporter, measures of mRNA for gain or loss-of-signal activity can be used to understand the background control at the transcription factor-level as they relate to the gene . Furthermore, this assay endpoint can be referred to as a secondary readout, because this assay has produced multiple assay endpoints where this one serves a background control function. To generalize the intended target to other relatable targets, this assay endpoint is annotated to the background measurement intended target family, where the subfamily is internal marker.
Human liver HepG2 cells are transiently transfected with multiple reporter transcription units (MRTUs) in 6-well plates using FuGene 6 reagent (Roche; 3 ml FuGene/1 mg DNA). The MRTU constructs are regulated by a cis-regulating element (promoter). […] A major difference between the CIS and TRANS system is that in CIS activities of endogenous TFs are measured, whereas the TRANS assay evaluates changes in activities of exogenous, chimeric NR-Gal4 proteins. […] At the end of 24 hour incubation, total RNA was isolated using TriZol reagent (Invitrogen). The isolated RNA is then reverse-transcribed using oligo(dT) primer and Mo-MLV reverse transcriptase (Invitrogen) with DNAse I (Ambion) treatment for 30 min. The one-tenth of the produced cDNA was amplified by PCR using Taq DNA polymerase (Invitrogen) and two reporter sequence-specific primers. The PCR products were fluorescently labeled by primer extension with 6-arboxyfluorescein (6-FAM) 5'-labeled reporter sequence-specific primer (2 min at 95 C, 20 s at 68 C and 10 min at 72 C) and these products were digested with 5U of HpaI (New England Biolabs) for 2h at 37 C. The fragments were purified using Qiaquick PCR columns (Qiagen), analyzed on an ABI 3130xL genetic analyzer (Applied Biosystems) with peak positions identified by using a set of X-rhodamine (ROX)-labeled MapMarker1000 molecular weight standards (BioVentures). The raw capillary electrophoresis data was processed using Attagraph software (Attagene).

outcome, inactive:
CCCCC(CC)COC(=O)CCCCCCCC(=O)OCC(CC)CCCC (stereo not given)
CCCCCCCCCCCCCCCCO
O=C1OC(c2ccc(O)cc2)(c2ccc(O)cc2)c2ccccc21
CCCCc1nc2cccnc2n1Cc1ccc(-c2ccccc2-c2nnn[nH]2)cc1
COC(=O)CCC(=O)OC
c1ccc2occc2c1
CCCCCCC(C=O)=Cc1ccccc1
O=[Si]=O
Cc1cc(Cc2ccc(N)c(C)c2)ccc1N
O=C(NS(=O)(=O)/C=C/c1cccs1)c1ccc(F)cc1Br
C/C=C/c1ccc(OC)cc1
CN(C)CCCN(C)CCCN(C)C
CC(COCC(C)OC(=O)c1ccccc1)OC(=O)c1ccccc1 (stereo not given)
O=C(Oc1ccccc1)c1cccc(C(=O)Oc2ccccc2)c1
Oc1ccc(O)cc1
CCCCC(CC)COP(=O)(OCC(CC)CCCC)OCC(CC)CCCC (stereo not given)
O=Cc1ccccc1C=O
CC(=O)S[C@H](C(=O)N[C@H]1Cc2ccccc2[C@H]2CCC[C@@H](C(=O)O)N2C1=O)C(C)C
O=NO
Cn1cnc2c1c(=O)[nH]c(=O)n2C
CCCCCCCCCCCCCCOS(=O)(=O)O
COc1ccc(C(=O)Nc2nc3ccccc3c(NCc3ccccc3)c2C#N)cc1
CCCCCCCC(=O)OC
C=CCCCCCCCCCCCC
CC(=O)O
CSc1ccc(Oc2ccc(S(N)(=O)=O)cc2CN(C)C)cc1C
Cc1ccc(-c2cc(C(F)(F)F)nn2-c2ccc(S(N)(=O)=O)cc2)cc1
CC(C)c1cccc(C(C)C)c1NC(=O)NS(=O)(=O)c1cc(C(C)(C)O)co1
Cc1ccc(C(C)(C)C)c(O)c1
CCCCOC(=O)CCCCC(=O)OCCCC
CN(C)CCCN1c2ccccc2Sc2ccc(Cl)cc21
CCCC[C@H]1CN(CC2CCOCC2)C(=O)OC12CCN(C1(C)CCN(C(=O)c3c(C)ncnc3C)CC1)CC2
OCC(CO)n1cnc(-c2ccc(F)cc2)c1-c1ccnc(Oc2ccccc2)n1
Cc1c(C)c2c(c(C)c1O)CCC(C)(COc1ccc(CC3SC(=O)NC3=O)cc1)O2 (stereo not given)
CC(=O)OCC(COC(C)=O)OC(C)=O
Nc1nc(Cl)nc2c1ncn2[C@H]1C[C@H](O)[C@@H](CO)O1
O=C(O)c1cccnc1
C#CC(O)C(CC)CCCC (stereo not given)
NC(=Nc1ccccc1)Nc1ccccc1
COc1ccc(OC(F)(F)F)cc1CN[C@H]1CCCN[C@H]1c1ccccc1
